Assay results from PubChem BioAssay (NCI).
This is part of a sample that, as a whole, favours compounds with a hit. Of some 79,000 tested, about 15% had one in any assay. Activity calls are given as the source filed them. No stated cut-off is given here; in the data, active means growth inhibition above about 70%; inactive means the rest.

Assays:
[1] = NCI Yeast Anticancer Drug Screen. Data for the rad52 strain (AID 147);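 further: 0% = growth of vehicle-treated control cultures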; details: S. cerevisiae rad52 mutant growth inhibition, hits give high values
Procedure, shortened: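 Screen used a yeast mutant impaired in DNA repair. After compound exposure, growth was measured. Values reflect inhibition compared with vehicle-treated cells.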

[2] = NCI Yeast Anticancer Drug Screen. Data for the wt1 strain (AID 149);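 further: 0% = growth of vehicle-treated wt1 cultures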; details: S. cerevisiae wt1 strain (SPY 50644) growth inhibition, hits give high values
Procedure, shortened: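 wt1 strain grown with compound or vehicle; inhibition taken from the growth difference.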

[3] = NCI Yeast Anticancer Drug Screen. Data for the rad50EPP+ strain (AID 151);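 further: 0% = growth of vehicle-treated control cultures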; details: S. cerevisiae rad50 mutant strain, hits give high values
Procedure, shortened: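 Exposing the rad50EPP+ strain to each compound, growth was compared with vehicle-only cultures to give inhibition.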

[4] = NCI Yeast Anticancer Drug Screen. Data for the mgt1 strain (AID 153); details: S. cerevisiae mgt1 mutant growth inhibition, hits give high values
Procedure, shortened: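 Genetically defined yeast (mgt1) treated with compound; inhibition of growth expressed against vehicle-treated controls.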

[5] = NCI Yeast Anticancer Drug Screen. Data for the rad50 strain (AID 155);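 further: 0% = growth of vehicle-only cultures of the same strain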; details: S. cerevisiae rad50 strain growth inhibition, hits give high values
Procedure, shortened: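 DNA repair mutant yeast, compound exposure, growth read-out; inhibition is taken relative to vehicle.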

[6] = NCI Yeast Anticancer Drug Screen. Data for the mec2-1 strain (AID 157); details: S. cerevisiae mec2-1 strain, hits give high values
Procedure, shortened: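 Readout is yeast growth inhibition, normalised to vehicle-treated controls, in the mec2-1 strain exposed to compound.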

[7] = NCI Yeast Anticancer Drug Screen. Data for the rad14 strain (AID 159);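 further: 0% = growth of vehicle-treated control cultures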; details: S. cerevisiae rad14 strain growth inhibition, hits give high values
Procedure, shortened: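 DNA repair-defective yeast, compound-exposed; % growth inhibition derived by comparison with vehicle-treated controls.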

[8] = NCI Yeast Anticancer Drug Screen. Data for the sgs1 mgt1 strain (AID 161);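 further: 0% = growth of cultures given vehicle only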; details: S. cerevisiae sgs1 mgt1 strain, hits give high values
Procedure, shortened: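 Growth of a repair-deficient yeast mutant was monitored after compound treatment and expressed as inhibition relative to vehicle-treated cultures.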

[9] = NCI Yeast Anticancer Drug Screen. Data for the CLN2oe strain (AID 163);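 further: 0% = growth of vehicle-only control cultures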; details: S. cerevisiae CLN2oe strain, hits give high values
Procedure, shortened: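 Values reflect how much compound exposure reduced yeast growth, referenced to vehicle-exposed cells. Assay organism is a strain with a defined genetic change affecting cell-cycle control.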

[10] = NCI Yeast Anticancer Drug Screen. Data for the cln2 rad14 strain (AID 165);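 further: 0% = growth equal to vehicle treated cultures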; details: S. cerevisiae cln2 rad14 strain, hits give high values
Procedure, shortened: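 Relative to vehicle controls, growth inhibition of compound-treated cln2 rad14 yeast was recorded.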

[11] = NCI Yeast Anticancer Drug Screen. Data for the bub3 strain (AID 167); details: S. cerevisiae bub3 mutant strain, hits give high values
Procedure, shortened: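 In this screen, a yeast mutant lacking normal mitotic checkpoint function is challenged with compound. Relative growth versus vehicle gives the inhibition value.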

[12] = NCI Yeast Anticancer Drug Screen. Data for the wt2 strain (AID 169);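 further: 0% = growth of vehicle-treated yeast cultures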; details: S. cerevisiae wt2 strain growth inhibition, hits give high values
Procedure, shortened: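 Values express reduction in yeast growth under compound treatment, referenced to vehicle-treated cells.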

[13] = NCI Yeast Anticancer Drug Screen. Data for the mlh1 strain (AID 171);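 further: 0% = growth of vehicle-treated control cultures of the same strain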; details: S. cerevisiae mlh1 strain growth inhibition, hits give high values
Procedure, shortened: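 Steps: expose the defined-mutant yeast strain to compound; expose a parallel culture to vehicle; measure growth; express compound effect as inhibition relative to the vehicle culture.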

[14] = NCI Yeast Anticancer Drug Screen. Data for the sgs1 strain (AID 173);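 further: 0% = growth of vehicle-only control cultures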; details: S. cerevisiae sgs1 mutant, hits give high values
Procedure, shortened: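 Treat defined-mutant yeast with compound; measure growth; calculate inhibition relative to vehicle-treated cells.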

[15] = NCI Yeast Anticancer Drug Screen. Data for the mlh1 rad18 strain (AID 175); details: S. cerevisiae mlh1 rad18 strain growth inhibition, hits give high values
Procedure, shortened: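 Test agents were incubated with a yeast strain of defined genotype (DNA damage repair defect). Inhibition of growth was derived by comparison with vehicle-exposed cultures.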

[16] = NCI Yeast Anticancer Drug Screen. Data for the rad18 strain (AID 177); details: S. cerevisiae rad18 mutant growth inhibition, hits give high values
Procedure, shortened: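 A genetically defined yeast mutant impaired in DNA damage repair was treated with test compounds, then its growth was measured against cultures receiving vehicle alone.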

[17] = at 5.0 µM (retest, dose inferred, filed as 0.5)
[18] = at 50.0 µM (retest, dose inferred, filed as 5.0)

Measured: growth inhibition

CCO/C(C)=C(/C#N)C(N)=S
inactive: [1]; at 1.2 µM -1% | [1]; at 3.7 µM -1% | [1]; at 11.0 µM -1% | [1]; at 33.0 µM -2% | [1]; at 100.0 µM 3% | [2]; at 1.2 µM -1% | [2]; at 3.7 µM -2% | [2]; at 11.0 µM 0% | [2]; at 33.0 µM 0% | [2]; at 100.0 µM 1% | [3]; at 1.2 µM -3% | [3]; at 3.7 µM -6% | [3]; at 11.0 µM -11% | [3]; at 33.0 µM -16% | [3]; at 100.0 µM 2% | [4]; at 1.2 µM -2% | [4]; at 3.7 µM -4% | [4]; at 11.0 µM -5% | [4]; at 33.0 µM 14% | [4]; at 100.0 µM 0% | [5]; at 1.2 µM 1% | [5]; at 3.7 µM -1% | [5]; [17] 13% | [5]; at 11.0 µM -1% | [5]; at 33.0 µM 0% | [5]; [18] 67% | [5]; at 50.0 µM 60% | [5]; at 100.0 µM 2% | [6]; at 1.2 µM -2% | [6]; at 3.7 µM 1% | [6]; [17] 3% | [6]; at 11.0 µM -1% | [6]; at 33.0 µM -1% | [6]; [18] 2% | [6]; at 50.0 µM 35.5% | [6]; at 100.0 µM 1% | [7]; at 1.2 µM -2% | [7]; at 3.7 µM -2% | [7]; at 11.0 µM 0% | [7]; at 33.0 µM 0% | [7]; at 100.0 µM 4% | [8]; [17] -9% | [8]; at 50.0 µM 40.3% | [9]; at 1.2 µM -3% | [9]; at 3.7 µM -4% | [9]; at 11.0 µM -1% | [9]; at 33.0 µM -8% | [9]; at 100.0 µM -11% | [10]; [17] 5% | [10]; [18] 21% | [11]; at 1.2 µM -4% | [11]; at 3.7 µM -3% | [11]; [17] 4% | [11]; at 11.0 µM -3% | [11]; at 33.0 µM -7% | [11]; at 100.0 µM -4% | [12]; at 1.2 µM -1% | [12]; at 3.7 µM -2% | [12]; at 11.0 µM 0% | [12]; at 33.0 µM 1% | [12]; at 100.0 µM 1% | [13]; at 1.2 µM -2% | [13]; at 3.7 µM -3% | [13]; at 11.0 µM -1% | [13]; at 33.0 µM -3% | [13]; at 100.0 µM 0% | [14]; at 1.2 µM -1% | [14]; at 3.7 µM 3% | [14]; at 11.0 µM 1% | [14]; at 33.0 µM 3% | [14]; at 100.0 µM 6% | [15]; [17] 3% | [15]; at 50.0 µM 42.9% | [16]; at 1.2 µM 0% | [16]; at 3.7 µM -1% | [16]; at 11.0 µM 7% | [16]; at 33.0 µM -1% | [16]; at 100.0 µM 4%
active: [8]; [18] 73% | [10]; at 50.0 µM 85.3% | [11]; [18] 70% | [11]; at 50.0 µM 74.7% | [15]; [18] 84%

O=C(O)c1cc2ccccc2c2c1C(=O)c1ccccc1-2
inactive: [1]; at 1.2 µM -3% | [1]; at 3.7 µM 21% | [2]; at 1.2 µM -4% | [2]; at 3.7 µM 16% | [2]; at 11.0 µM 47% | [3]; at 1.2 µM -23% | [3]; at 3.7 µM -36% | [3]; at 11.0 µM 10% | [3]; at 33.0 µM 47% | [3]; at 100.0 µM 67% | [4]; at 1.2 µM 11% | [4]; at 3.7 µM 20% | [4]; at 11.0 µM 43% | [5]; at 1.2 µM 4% | [5]; at 3.7 µM 19% | [5]; [17] 8% | [6]; at 1.2 µM -9% | [6]; at 3.7 µM 9% | [6]; [17] 25% | [6]; at 11.0 µM 29% | [7]; at 1.2 µM 8% | [7]; at 3.7 µM 21% | [7]; at 11.0 µM 43% | [8]; [17] 0% | [9]; at 1.2 µM 13% | [9]; at 3.7 µM 28% | [9]; at 11.0 µM 64% | [10]; [17] 45% | [11]; at 1.2 µM -1% | [11]; at 3.7 µM 7% | [11]; [17] 14% | [11]; at 11.0 µM 56%
active: [1]; at 11.0 µM 74% | [1]; at 33.0 µM 96% | [1]; at 100.0 µM 94% | [2]; at 33.0 µM 94% | [2]; at 100.0 µM 94% | [4]; at 33.0 µM 95% | [4]; at 100.0 µM 95% | [5]; at 11.0 µM 77% | [5]; at 33.0 µM 95% | [5]; [18] 94% | [5]; at 50.0 µM 88.2% | [5]; at 100.0 µM 93% | [6]; at 33.0 µM 95% | [6]; [18] 96% | [6]; at 50.0 µM 91.5% | [6]; at 100.0 µM 92% | [7]; at 33.0 µM 94% | [7]; at 100.0 µM 95% | [8]; [18] 94% | [8]; at 50.0 µM 92.6% | [9]; at 33.0 µM 96% | [9]; at 100.0 µM 95% | [10]; [18] 97% | [10]; at 50.0 µM 88.8% | [11]; at 33.0 µM 95% | [11]; [18] 96% | [11]; at 50.0 µM 90.8% | [11]; at 100.0 µM 94%
